About 2,000 (36%) of roughly 5,500 compounds were called active. Not shown: some 18% with an inconclusive outcome. Cut-off read from the data, not from the text of the source: active = normalized growth mostly below about 0.91 (no sharp cut-off); inconclusive = no clear call, values can overlap the other calls; inactive = mostly above about 0.92. The list shows a part of the results.
Experiment: chemical genetic growth profiling, strain panel (AID 1159580);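 note: tested at 20 µM; growth read once vehicle control cultures reached saturation at 30 °C; 1 = growth at the plate median or of vehicle wells; lower values mean less growth of the strain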
Settings: S. cerevisiae deletion strains, growth OD

Measured: normalized growth

COc1cc2c(cc1OC)-c1c(oc3c4c(ccc3c1=O)OC(C(C)C)C4)CO2 (stereo unspecified)
inactive: locus YAL013W, strain DEP1, hits give low values 1.01 | locus YBR021W, strain FUR4, hits give low values 1.06 | locus YBR229C, strain ROT2, hits give low values 1.01 | locus YCL029C, strain bik1, hits give low values 0.99 | locus YDL035C, strain GPR1, hits give low values 1.05 | locus YDL074C, strain BRE1, hits give low values 1.06 | locus YDL101C, strain DUN1, hits give low values 0.981 | locus YDL134C, strain PPH21, hits give low values 0.983 | locus YDL185W, strain tfp1, hits give low values 0.942 | locus YDL192W, strain arf1, hits give low values 1.01 | locus YDR101C, strain arx1, hits give low values 1.04 | locus YDR162C, strain NBP2, hits give low values 0.978 | locus YDR318W, strain mcm21, hits give low values 0.973 | locus YDR388W, hits give low values 0.982 | locus YDR502C, strain sam2, hits give low values 0.978 | locus YER110C, hits give low values 0.989 | locus YER155C, strain BEM2, hits give low values 0.997 | locus YER167W, strain BCK2, hits give low values 1.01 | locus YGL078C, strain dbp3, hits give low values 0.938 | locus YGL086W, strain mad1, hits give low values 0.983 | locus YGL248W, strain PDE1, hits give low values 0.988 | locus YGR078C, strain PAC10, hits give low values 0.982 | locus YGR135W, strain pre9, hits give low values 0.923 | locus YGR252W, strain gcn5, hits give low values 1.03 | locus YHR079C, strain IRE1 (second series), hits give low values 0.969 | locus YHR094C, strain hxt1, hits give low values 0.979 | locus YHR129C, strain ARP1, hits give low values 1 | locus YHR200W, strain rpn10, hits give low values 0.985 | locus YIL066C, strain RNR3, hits give low values 1.03 | locus YIL073C, strain SPO22, hits give low values 0.942 | locus YIL125W, strain kgd1, hits give low values 0.984 | locus YIR030C, strain dcg1, hits give low values 0.968 | locus YJL095W, strain BCK1, hits give low values 0.965 | locus YJL134W, strain LCB3, hits give low values 1 | locus YJL168C, strain set2, hits give low values 0.979 | locus YJL187C, strain SWE1 (second series), hits give low values 0.974 | locus YJR075W, strain HOC1, hits give low values 0.971 | locus YKL009W, strain mrt4, hits give low values 1.02 | locus YKL068W, hits give low values 0.98 | locus YKL085W, strain MDH1 (second series), hits give low values 0.973 | locus YKL085W, strain MDH1, hits give low values 0.973 | locus YKL190W, strain CNB1, hits give low values 0.992 | locus YKR001C, strain vps1, hits give low values 1.01 | locus YLR039C, strain RIC1, hits give low values 0.998 | locus YLR058C, strain SHM2, hits give low values 1 | locus YLR102C, strain apc9, hits give low values 0.988 | locus YLR268W, strain sec22, hits give low values 1.04 | locus YLR330W, strain CHS5, hits give low values 0.998 | locus YLR342W, strain FKS1 (second series), hits give low values 1.1 | locus YLR371W, strain rom2, hits give low values 0.982 | locus YLR418C, strain cdc73, hits give low values 0.981 | locus YML016C, strain PPZ1, hits give low values 0.989 | locus YML032C, strain rad52, hits give low values 1.01 | locus YML124C, strain tub3, hits give low values 0.971 | locus YMR078C, strain ctf18, hits give low values 0.962 | locus YMR223W, strain ubp8, hits give low values 0.979 | locus YMR263W, strain SAP30, hits give low values 0.984 | locus YMR307W, strain GAS1, hits give low values 1.15 | locus YNL067W, strain RPL9B, hits give low values 0.964 | locus YNL153C, strain GIM3, hits give low values 0.963 | locus YNL233W, strain BNI4, hits give low values 0.984 | locus YNL250W, strain rad50, hits give low values 0.93 | locus YNL271C, strain bni1, hits give low values 0.958 | locus YNL298W, strain CLA4, hits give low values 0.979 | locus YNL307C, strain MCK1, hits give low values 0.985 | locus YNR052C, strain pop2, hits give low values 0.962 | locus YOL006C, strain TOP1, hits give low values 1.17 | locus YOL012C, strain htz1 0.827 | locus YOL147C, strain pex11, hits give low values 0.973 | locus YOR061W, strain CKA2, hits give low values 1.02 | locus YOR069W, strain VPS5, hits give low values 0.996 | locus YOR136W, strain idh2, hits give low values 0.965 | locus YOR144C, strain elg1, hits give low values 1 | locus YOR184W, strain ser1, hits give low values 1.08 | locus YOR316C, strain cot1, hits give low values 0.97 | locus YPL241C, strain CIN2, hits give low values 0.986 | locus YPR119W, strain clb2, hits give low values 0.966 | locus YPR141C, strain kar3, hits give low values 0.954 | locus YPR163C, strain tif3, hits give low values 0.988 | locus YPR167C, strain met16, hits give low values 0.973 | strain wtn01, hits give low values 1.03
